We go through ten sequences from article PMC8384837, “Expanding the binding specificity for RNA recognition by a PUF domain”.

Holding throughout (experiment): yeast three-hybrid, YBZ-1, SC-Leu-His + 0.5 mM 3-AT, 4 days
Common to all, as to details: tags: N-Gal4 AD-HA kept; label: inside an RPR1-promoter hybrid RNA with tandem MS2 sites; ssRNA

One assay concerns the target PUM1 PUF domain R7-GRV (Homo sapiens, UniProt Q14671 828-1176, S1079G;N1080R;E1083V). Put shortly: (§1)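 A centromeric plasmid in strain YBZ-1 co-expressed Pumilio-1 PUF domain libraries, randomized at the three base-contacting residues of each repeat, with matching RNA elements; the strain carries a LexA–MS2 coat fusion and a HIS3 reporter. After four days on SC-Leu (input) or SC-Leu-His + 0.5 mM 3-AT (selection), the repeat regions were PCR-amplified and Illumina-sequenced. The interaction score is the log change in variant frequency from input to selection, using log2 and a pseudocount of 1 where absent.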

Another assay addresses PUM1 PUF domain R1-CIR (Homo sapiens, UniProt Q14671 828-1176, S863C;R864I;Q867R). Put shortly: as §1
The target in the next assay is PUM1 PUF domain R5-QIR (Homo sapiens, UniProt Q14671 828-1176, C1007Q;R1008I;Q1011R). The essentials:
as §1

The target in a further assay is PUM1 PUF domain R5-RTL (Homo sapiens, UniProt Q14671 828-1176, C1007R;R1008T;Q1011L). The essentials:
as §1

Another assay concerns the target PUM1 PUF domain R1-TFR (Homo sapiens, UniProt Q14671 828-1176, S863T;R864F;Q867R). The essentials: as §1
The next assay has as its target PUM1 PUF domain R1-KRQ (Homo sapiens, UniProt Q14671 828-1176, S863K). The essentials: as §1
The next assay has as its target PUM1 PUF domain R3-RIR (Homo sapiens, UniProt Q14671 828-1176, C935R;R936I;Q939R). The essentials:
as §1

A further assay has as its target PUM1 PUF domain R8-PFV (Homo sapiens, UniProt Q14671 828-1176, N1122P;Y1123F;Q1126V). The essentials: as §1
The next assay deals with PUM1 PUF domain R8-HWK (Homo sapiens, UniProt Q14671 828-1176, N1122H;Y1123W;Q1126K). Put shortly:
as §1

For the next assay, the target named is PUM1 PUF domain R7-QND (Homo sapiens, UniProt Q14671 828-1176, S1079Q;E1083D). The essentials: as §1
PUM1 PUF domain R7-QND, sequence (Q14671 828-1176 S1079Q/E1083D): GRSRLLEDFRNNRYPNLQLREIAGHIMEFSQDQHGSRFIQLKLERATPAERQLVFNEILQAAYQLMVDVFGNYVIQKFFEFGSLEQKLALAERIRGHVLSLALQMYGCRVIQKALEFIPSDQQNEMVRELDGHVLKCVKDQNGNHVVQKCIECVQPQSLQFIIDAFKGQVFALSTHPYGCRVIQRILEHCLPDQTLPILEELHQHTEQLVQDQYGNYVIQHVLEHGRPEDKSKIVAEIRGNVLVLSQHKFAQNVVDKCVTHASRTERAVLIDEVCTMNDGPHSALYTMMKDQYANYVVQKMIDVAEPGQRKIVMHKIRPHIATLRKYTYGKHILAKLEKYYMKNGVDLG

PUM1 PUF domain R8-HWK, sequence (Q14671 828-1176 N1122H/Y1123W/Q1126K): as the sequence (Q14671 828-1176 S1079Q/E1083D) above, with Q252S, D256E, N295H, Y296W, Q299K counted along it
PUM1 PUF domain R3-RIR, sequence (Q14671 828-1176 C935R/R936I/Q939R): as the sequence (Q14671 828-1176 S1079Q/E1083D) above, with C108R, R109I, Q112R, Q252S, D256E counted along it
PUM1 PUF domain R1-CIR, sequence (Q14671 828-1176 S863C/R864I/Q867R): as the sequence (Q14671 828-1176 S1079Q/E1083D) above, with S36C, R37I, Q40R, Q252S, D256E counted along it
PUM1 PUF domain R5-QIR, sequence (Q14671 828-1176 C1007Q/R1008I/Q1011R): as the sequence (Q14671 828-1176 S1079Q/E1083D) above, with C180Q, R181I, Q184R, Q252S, D256E counted along it
PUM1 PUF domain R8-PFV, sequence (Q14671 828-1176 N1122P/Y1123F/Q1126V): as the sequence (Q14671 828-1176 S1079Q/E1083D) above, with Q252S, D256E, N295P, Y296F, Q299V counted along it
PUM1 PUF domain R5-RTL, sequence (Q14671 828-1176 C1007R/R1008T/Q1011L): as the sequence (Q14671 828-1176 S1079Q/E1083D) above, with C180R, R181T, Q184L, Q252S, D256E counted along it
PUM1 PUF domain R1-KRQ, sequence (Q14671 828-1176 S863K): as the sequence (Q14671 828-1176 S1079Q/E1083D) above, with S36K, Q252S, D256E counted along it
PUM1 PUF domain R7-GRV, sequence (Q14671 828-1176 S1079G/N1080R/E1083V): as the sequence (Q14671 828-1176 S1079Q/E1083D) above, with Q252G, N253R, D256V counted along it
PUM1 PUF domain R1-TFR, sequence (Q14671 828-1176 S863T/R864F/Q867R): as the sequence (Q14671 828-1176 S1079Q/E1083D) above, with S36T, R37F, Q40R, Q252S, D256E counted along it

“GGCUAGAACUAGUGGAUCCCCCGGCGCCCGGCGGCUCGAGCCCGGGUAAGUUUAAAUAGUCUGCAUGCCGCCGGGCGCCAUGCCUGCAGGUCGACUCUAGAAAACAUG”: in the assay with PUM1 PUF domain R7-GRV, the binding signal is 2.62 log2 enrichment (interaction score).
For “GGCUAGAACUAGUGGAUCCCCCGGCGCCCGGCGGCUCGAGCCCGGGUAAGUGUAAAUUGUCUGCAUGCCGCCGGGCGCCAUGCCUGCAGGUCGACUCUAGAAAACAUG”, the binding signal with PUM1 PUF domain R1-CIR was 0.87 log2 enrichment (interaction score).
With “GGCUAGAACUAGUGGAUCCCCCGGCGCCCGGCGGCUCGAGCCCGGGUAAGUGUCAAUAGUCUGCAUGCCGCCGGGCGCCAUGCCUGCAGGUCGACUCUAGAAAACAUG”, the values for the binding signal in the assay with PUM1 PUF domain R5-QIR and with PUM1 PUF domain R5-RTL were 3.55 log2 enrichment (interaction score) and 2.38 log2 enrichment (interaction score), respectively.
As for “GGCUAGAACUAGUGGAUCCCCCGGCGCCCGGCGGCUCGAGCCCGGGUAAGUGUAAAUCGUCUGCAUGCCGCCGGGCGCCAUGCCUGCAGGUCGACUCUAGAAAACAUG”, the binding signal was 6.07 log2 enrichment (interaction score) with PUM1 PUF domain R1-TFR, 4.43 log2 enrichment (interaction score) in the assay with PUM1 PUF domain R1-CIR and 5.97 log2 enrichment (interaction score) with PUM1 PUF domain R1-KRQ.
For the sequence “GGCUAGAACUAGUGGAUCCCCCGGCGCCCGGCGGCUCGAGCCCGGGUAAGUGUUAAUAGUCUGCAUGCCGCCGGGCGCCAUGCCUGCAGGUCGACUCUAGAAAACAUG”, the binding signal in the assay with PUM1 PUF domain R5-QIR is 1.95 log2 enrichment (interaction score).
“GGCUAGAACUAGUGGAUCCCCCGGCGCCCGGCGGCUCGAGCCCGGGUAAGUGUAAGUAGUCUGCAUGCCGCCGGGCGCCAUGCCUGCAGGUCGACUCUAGAAAACAUG”: the binding signal in the assay with PUM1 PUF domain R3-RIR is 5.02 log2 enrichment (interaction score).
Regarding “GGCUAGAACUAGUGGAUCCCCCGGCGCCCGGCGGCUCGAGCCCGGGUAAGCGUAAAUAGUCUGCAUGCCGCCGGGCGCCAUGCCUGCAGGUCGACUCUAGAAAACAUG”, the binding signal is 2.24 log2 enrichment (interaction score) with PUM1 PUF domain R8-PFV and 2.42 log2 enrichment (interaction score) with PUM1 PUF domain R8-HWK.
With “GGCUAGAACUAGUGGAUCCCCCGGCGCCCGGCGGCUCGAGCCCGGGUAAGUGUAAAUAGUCUGCAUGCCGCCGGGCGCCAUGCCUGCAGGUCGACUCUAGAAAACAUG”, the figures for the binding signal with PUM1 PUF domain R7-QND, in the assay with PUM1 PUF domain R8-PFV and with PUM1 PUF domain R8-HWK were 3.96 log2 enrichment (interaction score), 1.89 log2 enrichment (interaction score) and 2.36 log2 enrichment (interaction score), respectively.
Consider “GGCUAGAACUAGUGGAUCCCCCGGCGCCCGGCGGCUCGAGCCCGGGUAAGGGUAAAUAGUCUGCAUGCCGCCGGGCGCCAUGCCUGCAGGUCGACUCUAGAAAACAUG”, for which, in the assay with PUM1 PUF domain R8-HWK, the binding signal is 2.46 log2 enrichment (interaction score).
As for “GGCUAGAACUAGUGGAUCCCCCGGCGCCCGGCGGCUCGAGCCCGGGUAAGUGUAAUUAGUCUGCAUGCCGCCGGGCGCCAUGCCUGCAGGUCGACUCUAGAAAACAUG”, in the assay with PUM1 PUF domain R3-RIR, the binding signal was 4.33 log2 enrichment (interaction score).
